Test [1] in a line: qHTS RealTime-Glo MT Cell Viability Assay in HepG2 cells - 40 hour (AID 1224870). Note: nearly all actives have a fitted effect of over 50% in size. A digest of the protocol: (§1)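 HepG2 cells mixed with RealTime-Glo MT reagents (NanoLuc plus cell-permeant prosubstrate) were seeded at 600 cells/well, incubated 5 h at 37 C/5% CO2, then pinned with compounds in DMSO; nonlytic luminescence tracked viability during 40 h treatment.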
A short description of test [2]: A CellTox Green Cytotoxicity Assay to monitor cytotoxicity in HEK293 cells - 40 hour (AID 1224871). Note: nearly all actives have a fitted effect of over 45% in size. In outline:
(§2)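 Dead-cell fluorescence measured kinetically: asymmetric cyanine dye, HEK293, 600 cells/well, 5 h settle, 23 nL cpd/DMSO, 37 C, reads 0–40 h every 8 h.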

Test [3] in a line: qHTS RealTime-Glo MT Cell Viability Assay in HEK293 cells - 16 hour (AID 1224872). For activity change, negative = cytotoxicity: top concentration of the series differs between compounds. Note: nearly all actives have a fitted effect of over 50% in size. In outline: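 Homogeneous bioluminescent viability format in HEK293 cells (600 cells/well). Following 5 h at 37 C/5% CO2, 23 nL compound was pintooled; the signal was measured repeatedly during 40 h incubation.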
A short description of test [4]: qHTS RealTime-Glo MT Cell Viability Assay in HepG2 cells - 8 hour (AID 1224873). Note: nearly all actives have a fitted effect of over 55% in size. A digest of the protocol:
as §1
Background: qHTS replaces the single test concentration by a dilution series.

Test [5] can be described thus: qHTS RealTime-Glo MT Cell Viability Assay in HEK293 cells - 40 hour (AID 1224874). Note: nearly all actives have a fitted effect of over 50% in size. Particulars: RealTime-Glo luminescence; max response: active compounds read low. In outline: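 600 HEK293 cells per well, dispensed already mixed with RealTime-Glo MT reagents. Compound dosing came 5 h later. The same wells were read for luminescence at 0, 8, 16, 24, 32 and 40 h of exposure at 37 C.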

The nature of test [6]: A CellTox Green Cytotoxicity Assay to monitor cytotoxicity in HEK293 cells - 24 hour (AID 1224875). For activity change: series mostly up to about 77 µM. Note: nearly all actives have a fitted effect of over 45% in size. In outline:
as §2

A short description of test [7]: A CellTox Green Cytotoxicity Assay to monitor cytotoxicity in HepG2 cells - 16 hour (AID 1224876). Note: nearly all actives have a fitted effect of over 45% in size. A digest of the protocol: (§3)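 First, HepG2 cells (600/well) mixed with reagent were plated; second, after 5 h at 37 C they received compounds via pintool; third, fluorescence was measured at 0 h through 40 h at 8 h intervals.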
Test [8] can be described thus: qHTS RealTime-Glo MT Cell Viability Assay in HepG2 cells - 32 hour (AID 1224877). Note: nearly all actives have a fitted effect of over 55% in size. A digest of the protocol:
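Cell number in HepG2 cultures estimated from NanoLuc luminescence generated by metabolic reduction of a prosubstrate by living cells. The homogeneous, nonlytic format allowed repeated reads at 0, 8, 16, 24, 32 and 40 h of compound exposure.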

A short description of test [9]: A CellTox Green Cytotoxicity Assay to monitor cytotoxicity in HepG2 cells - 24 hour (AID 1224878). Note: nearly all actives have a fitted effect of over 45% in size. In outline: as §3
Test [10] in a line: A CellTox Green Cytotoxicity Assay to monitor cytotoxicity in HepG2 cells - 40 hour (AID 1224879). Note: nearly all actives have a fitted effect of over 40% in size. In outline: as §3

Records with an inconclusive call do not appear. A number with no mark means an inactive call. The source made the active and inactive calls. Calls come from the whole dose curve; as a rule, active = well fitted curve in the direction sought with a large enough effect in the repeat runs; inconclusive = weak or mixed curves; inactive = no such curve, though single readings can be large; an effect the other way counts as inactive or inconclusive.
% is set by controls: 0 for no effect and ±100 for the full control effect; potency is the fitted concentration of half-maximal effect.

In the case of `CC(CCO)CCc1ccccc1` (stereo not drawn), the Potency result in test [1], in test [2], in test [3], in [4], in [6] and in test [7] was “inactive” throughout. Moreover, the Potency entry in test [8], in test [9] and in test [10] was “inactive” each time. Besides, in test [5], the max response is -8.5%.

With `CC(=O)Nc1ccccc1C`, the Potency result in test [1], in test [2], in test [3], in [4], in test [6] and in test [7] was “inactive” each time. Besides, the Potency result in [8], in test [9] and in test [10] was “inactive” in each case. Also, the max response in test [5] was 1.18%.

Take `CO[C@H]1O[C@H](CO)[C@@H](O)[C@H](O)[C@H]1O`: the Potency entry in test [1], in test [2], in test [3], in test [4], in test [6] and in [7] was “inactive” in each case. In addition, the Potency entry in test [8], in [9] and in test [10] was “inactive” in each case. Moreover, the max response in test [5] is 5.92%.

For `CC1CN(c2cc3c(cc2F)c(=O)c(C(=O)O)cn3-c2ccc(F)cc2F)CCN1` (stereo not drawn), the activity change, negative = cytotoxic is 3.59% [at 6.97 µM] in [1] and 0.449% [at 6.97 µM] in [8]. Further, the cytotoxicity increase in [2] is -7.27% [at 6.97 µM]; in test [7], 0.798% [at 6.97 µM]; in [10] it was 1.74% [at 6.97 µM]. For the same compound, the activity change, negative = cytotoxicity in test [3] is 6.7% [at 6.97 µM]. Moreover, the viability change, negative = cytotoxic in test [4] was 1.58% [at 6.97 µM]. Moreover, the max response in test [5] is 2.82%. Also, in test [6], the activity change is -1.61% [at 6.97 µM, active compounds read high]. For the same compound, the cytotoxicity in test [9] was -0.333% [at 6.97 µM].

Turning to `CC(C)CCCC(=O)O`, the Potency result in [1], in test [2], in test [3], in test [4], in test [6] and in test [7] was “inactive” in each case. For the same compound, the Potency entry in test [8], in test [9] and in test [10] was “inactive” in each case. Further, the max response in test [5] was -12.3%.

As for `CC1=CC(=O)CC(C)(C)C1(O)/C=C/C(C)=C\C(=O)O` (stereo not drawn), the Potency entry in test [1], in [2], in [3], in [4], in test [6] and in test [7] was “inactive” each time. Besides, the Potency result in test [8], in [9] and in [10] was “inactive” each time. Further, in test [5], the max response was 8.54%.

`CCCCC(=O)O[C@]1(C(=O)CO)CC[C@H]2[C@@H]3CCC4=CC(=O)CC[C@]4(C)[C@H]3[C@@H](O)C[C@@]21C`: the Potency entry in [1], in test [2], in [3], in test [4], in [6] and in test [7] was “inactive” in each case. Moreover, the Potency entry in test [8], in test [9] and in test [10] was “inactive” throughout. Besides, the max response in test [5] is -24%.

Regarding `O=S(=O)(c1ccccc1)c1ccc(Cl)cc1`, the Potency result in [1], in test [2], in [3], in test [4], in test [6] and in [7] was “inactive” throughout. The Potency entry in [8], in test [9] and in [10] was “inactive” each time. Moreover, the max response in [5] was -0.98%.

For `CCCCCCCC/C=C\CCCCCCCC(=O)OC(CO)CO`, the Potency entry in test [1], in test [2], in test [3], in test [4], in [6] and in test [7] was “inactive” in each case. In addition, the Potency result in test [8], in test [9] and in [10] was “inactive” in each case. Further, the max response in [5] was 0.119%.

On to `CO/N=C1\CN(c2nc3c(cc2F)c(=O)c(C(=O)O)cn3C2CC2)CC1CN` (stereo not drawn), for which the Potency result in test [1], in [2], in test [3], in test [4], in test [6] and in test [7] was “inactive” throughout. For the same compound, the Potency entry in [8], in test [9] and in [10] was “inactive” each time. Further, the max response in [5] was 8.45%.

As for `CC1CC(O)CC(C)(C)C1` (stereo not drawn), the Potency entry in test [1], in test [2], in test [3], in test [4], in [6] and in [7] was “inactive” in each case. Besides, the Potency entry in test [8], in test [9] and in [10] was “inactive” throughout. Besides, the max response in test [5] is -3.83%.

Consider `O=S1OCCO1`, for which the Potency entry in [1], in [2], in [3], in test [4], in [6] and in [7] was “inactive” in each case. Also, the Potency entry in test [8], in [9] and in test [10] was “inactive” in each case. Further, in test [5], the max response is 21%.

With `c1cnc2c(n1)CCCC2`, the Potency result in [1], in [3], in test [4] and in test [8] was “inactive” throughout. Moreover, the Potency in test [2] is 43.6 µM (active); in test [6], 43.6 µM (active); in [7], 38.9 µM (active); in test [9] it was 38.9 µM (active); in test [10] it was 38.9 µM (active). In addition, in test [5], the max response was 1.7%.

Turning to `CC(=O)CC(c1ccc([N+](=O)[O-])cc1)c1c(O)c2ccccc2oc1=O` (stereo not drawn), the Potency result in test [1], in [2], in test [3], in test [4], in [6] and in test [7] was “inactive” each time. Also, the Potency entry in [8], in test [9] and in [10] was “inactive” each time. Also, the max response in [5] is -4.65%.

As for `C[C@]12CCC(=O)C=C1C=C[C@@H]1[C@@H]2CC[C@@]2(C)[C@H]1CC[C@@]21CCC(=O)O1`, the Potency entry in test [1], in test [2], in [3], in test [4], in test [6] and in [7] was “inactive” in each case. Further, the Potency entry in test [8], in test [9] and in [10] was “inactive” in each case. In addition, the max response in [5] is -25.7%.

As to `Cc1cc2nc3ccc(=[N+](C)C)cc-3sc2cc1N`, the Potency in [1] was 21.3 µM (active); in [3] it was 2.13 µM (active); in test [4] it was 9.52 µM (active); in test [5] it was 2.13 µM (active); in test [8], 19 µM (active). For the same compound, the Potency result in test [2], in test [6], in test [7], in [9] and in [10] was “inactive” throughout.

For `Cc1cc(OI)c(C(C)C)cc1-c1cc(C(C)C)c(OI)cc1C`, the Potency result in test [1], in test [2], in [3], in test [4], in test [6] and in test [7] was “inactive” in each case. The Potency entry in test [8], in test [9] and in [10] was “inactive” each time. Further, the max response in test [5] is -0.141%.

On to `C=CCCCCCCCCCCCCCCCC`, for which the activity change, negative = cytotoxic in test [1] was 26.4% [at 6.97 µM]; in test [8], 7.54% [at 6.97 µM]. Also, the cytotoxicity increase in test [2] is -6.74% [at 6.97 µM]; in test [7] it was -18.8% [at 6.97 µM]; in test [10], -20.6% [at 6.97 µM]. For the same compound, the activity change, negative = cytotoxicity in test [3] was -3.07% [at 6.97 µM]. Moreover, the viability change, negative = cytotoxic in test [4] was -17.7% [at 6.97 µM]. The max response in [5] is -5.15%. For the same compound, the activity change in [6] was -1.9% [at 6.97 µM, active compounds read high]. For the same compound, in test [9], the cytotoxicity is -19.1% [at 6.97 µM].

In the case of `O=C(O)Cc1ccc(-c2ccccc2)cc1`, the Potency entry in test [1], in test [2], in test [3], in test [4], in test [6] and in test [7] was “inactive” each time. Also, the Potency result in [8], in test [9] and in test [10] was “inactive” each time. Further, the max response in [5] was 10.5%.

On to `CC1(C)C2=CCCC(C)(C)[C@]23CC[C@H]1C3`, for which the Potency result in test [1], in test [3], in test [4], in [6], in test [7] and in test [8] was “inactive” in each case. Further, in test [2], the Potency is 38.9 µM (active). The max response in test [5] was -11.7%.

(Values after PubChem BioAssay (Tox21).)
